Test results from PubChem BioAssay AID1159580 (chemical genetic matrix, 2015).
Where “and” joins values, the source holds several entries; their conditions need not be identical. Equal values may be shown once. Hit rate of the full screen: of about 5,500 compounds, about 2,000 (36%) were called active. Not shown: some 18% with an inconclusive outcome. Cut-off read from the data, not from the text of the source: active = normalized growth mostly below about 0.91 (no sharp cut-off); inconclusive = no clear call, values can overlap the other calls; inactive = mostly above about 0.92. This is one part of the list.

Assay: chemical genetic growth profiling, strain panel (AID 1159580);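 note: tested at 20 µM; growth read once vehicle control cultures reached saturation at 30 °C; 1 = growth at the plate median or of vehicle wells; lower values mean less growth of the strain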
Conditions: S. cerevisiae deletion strains, growth OD

Measured: normalized growth

COc1ccc2cc1Oc1ccc(cc1)C[C@H]1c3cc(c(OC)cc3CCN1C)Oc1c(OC)c(OC)cc3c1[C@H](C2)N(C)CC3
active: locus YAL021C, strain ccr4, active compounds read low 0.853 | locus YBR021W, strain FUR4, active compounds read low 0.596 | locus YDR069C, strain doa4, active compounds read low 0.733 | locus YDR388W, active compounds read low 0.241 | locus YFR010W, strain ubp6, active compounds read low 0.854
inactive: locus YAL013W, strain DEP1, active compounds read low 1.01 | locus YAL026C, strain drs2, active compounds read low 1 | locus YAL030W, strain snc1, active compounds read low 1.01 | locus YBL061C, strain skt5, active compounds read low 1.01 | locus YBR009C, strain hhf1, active compounds read low 0.982 | locus YBR023C, strain chs3, active compounds read low 1.01 | locus YBR171W, strain sec66, active compounds read low 1.02 | locus YBR229C, strain ROT2, active compounds read low 1.01 | locus YBR231C, strain swc5, active compounds read low 0.988 | locus YBR279W, strain paf1, active compounds read low 0.998 | locus YCL011C, strain gbp2, active compounds read low 0.988 | locus YCL016C, strain dcc1, active compounds read low 0.968 | locus YCL029C, strain bik1, active compounds read low 1.03 | locus YCL069W, strain vba3, active compounds read low 1.01 | locus YCR088W, strain abp1, active compounds read low 1.01 | locus YDL005C, strain med2, active compounds read low 1 | locus YDL035C, strain GPR1, active compounds read low 0.977 | locus YDL040C, strain nat1, active compounds read low 1 | locus YDL074C, strain BRE1, active compounds read low 0.972 | locus YDL101C, strain DUN1, active compounds read low 1.01 | locus YDL134C, strain PPH21, active compounds read low 1.01 | locus YDL185W, strain tfp1, active compounds read low 1.01 | locus YDL192W, strain arf1, active compounds read low 0.997 | locus YDR001C, strain nth1, active compounds read low 1.02 | locus YDR101C, strain arx1, active compounds read low 1.01 | locus YDR137W, strain rgp1, active compounds read low 0.998 | locus YDR150W, strain NUM1, active compounds read low 1.01 | locus YDR159W, strain sac3, active compounds read low 1.02 | locus YDR162C, strain NBP2, active compounds read low 0.974 | locus YDR195W, strain ref2 1.02 | locus YDR297W, strain sur2, active compounds read low 1 | locus YDR318W, strain mcm21, active compounds read low 1 | locus YDR334W, strain swr1, active compounds read low 1.01 | locus YDR335W, strain msn5, active compounds read low 0.999 | locus YDR392W, strain spt3, active compounds read low 0.79 | locus YDR502C, strain sam2, active compounds read low 0.99 | locus YEL003W, strain gim4, active compounds read low 0.998 | locus YEL037C, strain rad23, active compounds read low 0.989 | locus YEL061C, strain CIN8 (second series), active compounds read low 1.01 | locus YEL061C, strain CIN8, active compounds read low 1.01 | locus YER015W, strain faa2, active compounds read low 0.997 | locus YER016W, strain bim1, active compounds read low 1 | locus YER110C, active compounds read low 1.03 | locus YER111C, strain swi4, active compounds read low 0.997 | locus YER155C, strain BEM2 (second series), active compounds read low 0.887 | locus YER155C, strain BEM2, active compounds read low 1.03 | locus YER167W, strain BCK2, active compounds read low 0.964 | locus YGL078C, strain dbp3, active compounds read low 1.01 | locus YGL086W, strain mad1, active compounds read low 0.983 | locus YGL167C, strain pmr1, active compounds read low 1 | locus YGL173C, strain kem1, active compounds read low 1.02 | locus YGL227W, strain vid30, active compounds read low 0.997 | locus YGL240W, strain doc1, active compounds read low 1.01 | locus YGL248W, strain PDE1, active compounds read low 1 | locus YGL253W, strain hxk2, active compounds read low 1.01 | locus YGR078C, strain PAC10, active compounds read low 0.996 | locus YGR135W, strain pre9, active compounds read low 0.931 | locus YGR229C, strain SMI1, active compounds read low 0.993 | locus YGR252W, strain gcn5, active compounds read low 0.855 | locus YHR013C, strain ard1, active compounds read low 0.902 | locus YHR027C, strain rpn1, active compounds read low 1.02 | locus YHR030C, strain SLT2, active compounds read low 1.01 and 1 | locus YHR079C, strain IRE1 (second series), active compounds read low 1.01 | locus YHR079C, strain IRE1, active compounds read low 0.987 | locus YHR094C, strain hxt1, active compounds read low 1.02 | locus YHR129C, strain ARP1, active compounds read low 1.01 | locus YHR142W, strain chs7, active compounds read low 1.01 | locus YHR200W, strain rpn10, active compounds read low 0.989 | locus YIL066C, strain RNR3, active compounds read low 1 | locus YIL073C, strain SPO22, active compounds read low 1.31 | locus YIL125W, strain kgd1, active compounds read low 1.01 | locus YIR030C, strain dcg1, active compounds read low 1.02 | locus YJL092W, strain hpr5, active compounds read low 1.01 | locus YJL095W, strain BCK1 (second series), active compounds read low 1.02 | locus YJL095W, strain BCK1, active compounds read low 1.02 and 1.06 | locus YJL115W, strain asf1, active compounds read low 1.01 | locus YJL129C, strain trk1, active compounds read low 1.01 | locus YJL134W, strain LCB3, active compounds read low 1.02 | locus YJL154C, strain vps35, active compounds read low 1 | locus YJL164C, strain tpk1, active compounds read low 0.986 | locus YJL166W, strain qcr8, active compounds read low 0.984 | locus YJL168C, strain set2, active compounds read low 1.01 | locus YJL187C, strain SWE1 (second series), active compounds read low 1 | locus YJR043C, strain POL32, active compounds read low 0.996 | locus YJR066W, strain TOR1, active compounds read low 0.955 | locus YJR075W, strain HOC1, active compounds read low 0.924
